According to ChEMBL document CHEMBL2218924, “A broad activity screen in support of a chemogenomic map for kinase signalling research and drug discovery” (Biochem J, 2013):

molecular target: Protein kinase C delta type (Homo sapiens) (UniProt Q05655); conditions: at 10 µM
Sequence (Q05655 whole entry, looked up): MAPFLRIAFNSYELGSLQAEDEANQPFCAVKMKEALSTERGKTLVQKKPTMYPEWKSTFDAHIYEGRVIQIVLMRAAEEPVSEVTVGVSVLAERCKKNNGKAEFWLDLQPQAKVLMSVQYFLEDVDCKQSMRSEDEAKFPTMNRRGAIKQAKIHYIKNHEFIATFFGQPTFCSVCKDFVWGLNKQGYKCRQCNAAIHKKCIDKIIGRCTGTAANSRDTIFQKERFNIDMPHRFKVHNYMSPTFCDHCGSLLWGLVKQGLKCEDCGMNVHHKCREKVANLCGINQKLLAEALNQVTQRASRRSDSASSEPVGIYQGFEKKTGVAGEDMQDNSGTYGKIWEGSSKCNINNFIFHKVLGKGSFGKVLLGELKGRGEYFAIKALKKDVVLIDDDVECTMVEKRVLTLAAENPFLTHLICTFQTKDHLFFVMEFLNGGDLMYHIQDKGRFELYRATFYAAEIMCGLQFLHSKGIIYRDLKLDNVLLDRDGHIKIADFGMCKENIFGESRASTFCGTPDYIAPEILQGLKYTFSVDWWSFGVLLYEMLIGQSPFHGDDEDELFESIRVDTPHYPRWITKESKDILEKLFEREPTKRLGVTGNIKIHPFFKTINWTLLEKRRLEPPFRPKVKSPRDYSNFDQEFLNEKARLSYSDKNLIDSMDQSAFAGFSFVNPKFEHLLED

SMILES | residual activity
CC(C)(C)c1cc(C=C(C#N)C#N)cc(Br)c1O | 97%
COc1cc2ncnc(Nc3ccc(OCc4ccccc4)cc3)c2cc1OC | 106%
COC(=O)[C@@]1(O)C[C@H]2O[C@]1(C)n1c3ccccc3c3c4c(c5c6ccccc6n2c5c31)C(=O)NC4 | 3%
O=c1[nH]c2ccccc2n1C1CCN(Cc2ccc(-c3nc4cc5[nH]cnc5cc4nc3-c3ccccc3)cc2)CC1 | 111%
C[S+]([O-])c1ccc(-c2nc(-c3ccc(F)cc3)c(-c3ccncc3)[nH]2)cc1 (centres undefined) | 105%
O=C1Nc2ccc3ncsc3c2/C1=C/c1c[nH]cn1 | 5%
CCc1nc(-c2ccc(OC)cc2)[nH]c1-c1ccncc1 | 105%
CCn1cnc2c(Nc3cccc(Cl)c3)nc(N[C@@H]3CCCC[C@@H]3N)nc21 | 59%
O=[N+]([O-])/C=C/c1ccc2c(c1)OCO2 | 95%
COc1ccc2c(c1)/C(=C/c1cnc[nH]1)C(=O)N2 | 61%

molecular target: T1, Protein kinase C epsilon type (Homo sapiens) (UniProt Q02156); conditions: at 1 µM
T1 sequence (whole entry): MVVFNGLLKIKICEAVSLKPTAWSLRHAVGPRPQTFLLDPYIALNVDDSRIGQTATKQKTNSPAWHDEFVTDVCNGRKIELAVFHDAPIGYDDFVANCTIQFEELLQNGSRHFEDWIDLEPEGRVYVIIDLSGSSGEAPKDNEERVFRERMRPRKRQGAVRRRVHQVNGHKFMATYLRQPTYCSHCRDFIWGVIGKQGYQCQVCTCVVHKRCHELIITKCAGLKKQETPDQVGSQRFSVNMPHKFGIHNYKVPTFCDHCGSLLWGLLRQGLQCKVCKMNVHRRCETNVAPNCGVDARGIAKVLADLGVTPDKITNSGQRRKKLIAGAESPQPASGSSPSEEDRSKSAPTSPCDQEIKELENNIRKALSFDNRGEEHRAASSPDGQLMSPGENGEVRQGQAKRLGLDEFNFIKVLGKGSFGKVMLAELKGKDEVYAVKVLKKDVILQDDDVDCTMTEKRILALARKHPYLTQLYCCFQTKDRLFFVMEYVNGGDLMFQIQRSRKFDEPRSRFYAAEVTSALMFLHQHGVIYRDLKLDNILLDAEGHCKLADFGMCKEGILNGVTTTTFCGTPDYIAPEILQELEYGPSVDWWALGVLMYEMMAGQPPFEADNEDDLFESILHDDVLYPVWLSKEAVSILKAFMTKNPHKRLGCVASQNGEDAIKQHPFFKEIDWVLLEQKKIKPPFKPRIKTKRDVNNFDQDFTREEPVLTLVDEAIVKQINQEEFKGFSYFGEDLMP

SMILES | residual activity
CC(C)(C)c1cc(C=C(C#N)C#N)cc(Br)c1O | 108%
COc1cc2ncnc(Nc3ccc(OCc4ccccc4)cc3)c2cc1OC | 104%
COc1ccc2c(c[n+](C)c3c4cc5c(cc4ccc23)OCO5)c1OC | 88%
COC(=O)[C@@]1(O)C[C@H]2O[C@]1(C)n1c3ccccc3c3c4c(c5c6ccccc6n2c5c31)C(=O)NC4 | 51%
O=c1[nH]c2ccccc2n1C1CCN(Cc2ccc(-c3nc4cc5[nH]cnc5cc4nc3-c3ccccc3)cc2)CC1 | 87%
C[S+]([O-])c1ccc(-c2nc(-c3ccc(F)cc3)c(-c3ccncc3)[nH]2)cc1 (centres undefined) | 125%
O=C1Nc2ccc3ncsc3c2/C1=C/c1c[nH]cn1 | 27%
CCc1nc(-c2ccc(OC)cc2)[nH]c1-c1ccncc1 | 104%
CCn1cnc2c(Nc3cccc(Cl)c3)nc(N[C@@H]3CCCC[C@@H]3N)nc21 | 100%
COc1cc(OC)c(/C=C2\C(=O)Nc3ccccc32)c(OC)c1 | 95%
O=[N+]([O-])/C=C/c1ccc2c(c1)OCO2 | 81%

molecular target: T1, Protein kinase C epsilon type (Homo sapiens); conditions: at 10 µM

SMILES | residual activity
COc1cc2ncnc(Nc3ccc(OCc4ccccc4)cc3)c2cc1OC | 119%
COc1ccc2c(c[n+](C)c3c4cc5c(cc4ccc23)OCO5)c1OC | 78%
COC(=O)[C@@]1(O)C[C@H]2O[C@]1(C)n1c3ccccc3c3c4c(c5c6ccccc6n2c5c31)C(=O)NC4 | 10%
O=c1[nH]c2ccccc2n1C1CCN(Cc2ccc(-c3nc4cc5[nH]cnc5cc4nc3-c3ccccc3)cc2)CC1 | 100%
C[S+]([O-])c1ccc(-c2nc(-c3ccc(F)cc3)c(-c3ccncc3)[nH]2)cc1 (centres undefined) | 105%
O=C1Nc2ccc3ncsc3c2/C1=C/c1c[nH]cn1 | 9%
CCc1nc(-c2ccc(OC)cc2)[nH]c1-c1ccncc1 | 109%
CCn1cnc2c(Nc3cccc(Cl)c3)nc(N[C@@H]3CCCC[C@@H]3N)nc21 | 80%
COc1cc(OC)c(/C=C2\C(=O)Nc3ccccc32)c(OC)c1 | 107%
O=[N+]([O-])/C=C/c1ccc2c(c1)OCO2 | 81%
c1cc(-c2cnn3cc(-c4ccc(OCCN5CCCCC5)cc4)cnc23)ccn1 | 103%
COc1ccc2c(c1)/C(=C/c1cnc[nH]1)C(=O)N2 | 80%
CC(C)[C@H](CO)Nc1nc(Nc2cccc(Cl)c2)c2ncn(C(C)C)c2n1 | 92%
